From PubChem BioAssay (NCI)
About 83,000 compounds went through this panel and 20% of them were active in at least one assay; those are over-represented in the sample as a whole.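 Negative percent growth values reflect cell death: -40 means 40% of the cells present at the start died, and -100 means all died.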 A number with no mark means an inactive call. The source made the active and inactive calls. The calls were made as follows: active = growth percent below 10; inactive = the rest.

Tests used:
Assay in all cases: NCI-60 one-dose screen, 48 h (100 = growth as untreated, 0 = no growth, -100 = all killed)
Details in all cases: 10 µM unless noted
SR leukemia = system: SR leukemia
RPMI-8226 leukemia = system: RPMI-8226 leukemia
OVCAR-8 ovarian = system: OVCAR-8 ovarian
OVCAR-5 ovarian = system: OVCAR-5 ovarian
OVCAR-4 ovarian = system: OVCAR-4 ovarian
SK-OV-3 ovarian = system: SK-OV-3 ovarian
IGROV1 ovarian = system: IGROV1 ovarian
OVCAR-3 ovarian = system: OVCAR-3 ovarian
HS 578T breast = system: HS 578T breast
NCI/ADR-RES ovarian = system: NCI/ADR-RES ovarian
T-47D breast = system: T-47D breast
BT-549 breast = system: BT-549 breast
MDA-MB-435 melanoma = system: MDA-MB-435 melanoma
SW-620 colon = system: SW-620 colon
MCF7 breast = system: MCF7 breast
HCT-116 colon = system: HCT-116 colon
HCC-2998 colon = system: HCC-2998 colon
KM12 colon = system: KM12 colon

## CN(C)CCCn1c(=O)c2cc([N+](=O)[O-])ccc2c2cnc3[nH]ccc3c21
SR leukemia
  growth: -27.6% (active)
RPMI-8226 leukemia
  growth: 45.4%
OVCAR-8 ovarian
  growth: 35.1%
OVCAR-5 ovarian
  growth: 73.1%
OVCAR-4 ovarian
  growth: 61%
SK-OV-3 ovarian
  growth: 63.8%
IGROV1 ovarian
  growth: 54.9%
OVCAR-3 ovarian
  growth: 68.2%
HS 578T breast
  growth: 75.3%
NCI/ADR-RES ovarian
  growth: 51.7%
T-47D breast
  growth: 86.5%
BT-549 breast
  growth: 68.7%
MDA-MB-435 melanoma
  growth: 67.7%
SW-620 colon
  growth: 33.1%
MCF7 breast
  growth: -12% (active)
HCT-116 colon
  growth: 12.4%
HCC-2998 colon
  growth: 60%
KM12 colon
  growth: 47.9%

## COc1ccccc1-[n+]1cc(-c2ccc(-c3ccccc3)cc2)n2c1CCCCC2
SR leukemia
  growth: 8.54% (active)
RPMI-8226 leukemia
  growth: -14.7% (active)
OVCAR-8 ovarian
  growth: 2.74% (active)
OVCAR-5 ovarian
  growth: 18.4%
OVCAR-4 ovarian
  growth: 20.2%
SK-OV-3 ovarian
  growth: -18.1% (active)
IGROV1 ovarian
  growth: 16.6%
OVCAR-3 ovarian
  growth: 9.07% (active)
HS 578T breast
  growth: 22.1%
NCI/ADR-RES ovarian
  growth: 86.9%
T-47D breast
  growth: -5.11% (active)
BT-549 breast
  growth: -1.37% (active)
MDA-MB-435 melanoma
  growth: 6.5% (active)
SW-620 colon
  growth: 14.6%
MCF7 breast
  growth: 4.74% (active)
HCT-116 colon
  growth: 6.3% (active)
HCC-2998 colon
  growth: 21.5%
KM12 colon
  growth: 4.15% (active)

## CC(C)N(C(=S)SSC(=S)N(C(C)C)C(C)C)C(C)C
SR leukemia
  growth: 105%
RPMI-8226 leukemia
  growth: 87.2%
OVCAR-8 ovarian
  growth: 111%
OVCAR-5 ovarian
  growth: 107%
OVCAR-4 ovarian
  growth: 78.7%
SK-OV-3 ovarian
  growth: 112%
IGROV1 ovarian
  growth: 92.2%
OVCAR-3 ovarian
  growth: 108%
HS 578T breast
  growth: 106%
NCI/ADR-RES ovarian
  growth: 104%
T-47D breast
  growth: 86.8%
BT-549 breast
  growth: 107%
MDA-MB-435 melanoma
  growth: 99.6%
SW-620 colon
  growth: 105%
MCF7 breast
  growth: 90.3%
HCT-116 colon
  growth: 96.7%
HCC-2998 colon
  growth: 113%
KM12 colon
  growth: 108%

## NC(CCC(=O)NC(CS)C(=O)NCC(=O)O)C(=O)O (stereo unspecified)
SR leukemia
  growth: 97.3%
RPMI-8226 leukemia
  growth: 74.2%
OVCAR-8 ovarian
  growth: 98.7%
OVCAR-5 ovarian
  growth: 97.6%
OVCAR-4 ovarian
  growth: 108%
SK-OV-3 ovarian
  growth: 116%
IGROV1 ovarian
  growth: 98.1%
OVCAR-3 ovarian
  growth: 110%
HS 578T breast
  growth: 107%
NCI/ADR-RES ovarian
  growth: 107%
T-47D breast
  growth: 107%
BT-549 breast
  growth: 119%
MDA-MB-435 melanoma
  growth: 106%
SW-620 colon
  growth: 103%
MCF7 breast
  growth: 103%
HCT-116 colon
  growth: 114%
HCC-2998 colon
  growth: 60%
KM12 colon
  growth: 108%

## CC(C)CC1NC(=O)C(CC(C)C)N(CO)C1=O (stereo unspecified)
SR leukemia
  growth: 96.4%
RPMI-8226 leukemia
  growth: 81.1%
OVCAR-8 ovarian
  growth: 107%
OVCAR-5 ovarian
  growth: 106%
OVCAR-4 ovarian
  growth: 113%
SK-OV-3 ovarian
  growth: 102%
IGROV1 ovarian
  growth: 106%
OVCAR-3 ovarian
  growth: 123%
HS 578T breast
  growth: 106%
NCI/ADR-RES ovarian
  growth: 117%
T-47D breast
  growth: 96.5%
BT-549 breast
  growth: 101%
MDA-MB-435 melanoma
  growth: 111%
SW-620 colon
  growth: 112%
MCF7 breast
  growth: 92.7%
HCT-116 colon
  growth: 98.8%
HCC-2998 colon
  growth: 102%
KM12 colon
  growth: 110%

## O=C(Nc1ccc([N+](=O)[O-])cc1)c1cc2ccccc2cc1O
SR leukemia
  growth: -17.1% (active)
RPMI-8226 leukemia
  growth: -26.9% (active)
OVCAR-8 ovarian
  growth: 0.735% (active)
OVCAR-5 ovarian
  growth: 20.7%
OVCAR-4 ovarian
  growth: 1.96% (active)
SK-OV-3 ovarian
  growth: 9.58% (active)
IGROV1 ovarian
  growth: 15.2%
OVCAR-3 ovarian
  growth: 83.6%
HS 578T breast
  growth: -19.9% (active)
NCI/ADR-RES ovarian
  growth: -9.03% (active)
T-47D breast
  growth: 1.61% (active)
BT-549 breast
  growth: -14.2% (active)
MDA-MB-435 melanoma
  growth: 0.673% (active)
SW-620 colon
  growth: 4.63% (active)
MCF7 breast
  growth: 5.51% (active)
HCT-116 colon
  growth: -39.7% (active)
HCC-2998 colon
  growth: 5.37% (active)
KM12 colon
  growth: 92.6%

## Nc1c(N)c2ccccc2c2ccccc12
SR leukemia
  growth: 94.1%
RPMI-8226 leukemia
  growth: 94.8%
OVCAR-8 ovarian
  growth: 99.1%
OVCAR-5 ovarian
  growth: 107%
OVCAR-4 ovarian
  growth: 96.5%
SK-OV-3 ovarian
  growth: 102%
IGROV1 ovarian
  growth: 117%
OVCAR-3 ovarian
  growth: 116%
HS 578T breast
  growth: 104%
NCI/ADR-RES ovarian
  growth: 101%
T-47D breast
  growth: 104%
BT-549 breast
  growth: 112%
MDA-MB-435 melanoma
  growth: 107%
SW-620 colon
  growth: 103%
MCF7 breast
  growth: 98.3%
HCT-116 colon
  growth: 114%
HCC-2998 colon
  growth: 103%
KM12 colon
  growth: 116%

## CN1C(=O)N(C)C2C1NN=c1s/c(=C\c3ccsc3)c(=O)n12 (stereo unspecified)
SR leukemia
  growth: 20.6%
RPMI-8226 leukemia
  growth: 58%
OVCAR-8 ovarian
  growth: 59.5%
OVCAR-5 ovarian
  growth: 72.6%
OVCAR-4 ovarian
  growth: 89.5%
SK-OV-3 ovarian
  growth: 59.7%
IGROV1 ovarian
  growth: 46.9%
OVCAR-3 ovarian
  growth: 14.9%
HS 578T breast
  growth: 53.9%
NCI/ADR-RES ovarian
  growth: 39.8%
T-47D breast
  growth: 44.3%
BT-549 breast
  growth: 37%
MDA-MB-435 melanoma
  growth: -3.38% (active)
SW-620 colon
  growth: 26.6%
MCF7 breast
  growth: 15.2%
HCT-116 colon
  growth: 18.5%
HCC-2998 colon
  growth: 73.7%
KM12 colon
  growth: 18.9%

## CCOC(=O)Cn1c(-c2nonc2NC(=O)c2ccccc2F)nc2ccccc21
SR leukemia
  growth: 10.8%
RPMI-8226 leukemia
  growth: 40.6%
OVCAR-8 ovarian
  growth: 38.8%
OVCAR-5 ovarian
  growth: 75%
OVCAR-4 ovarian
  growth: 90.8%
SK-OV-3 ovarian
  growth: 75%
IGROV1 ovarian
  growth: 46.3%
OVCAR-3 ovarian
  growth: 56.7%
HS 578T breast
  growth: 73.1%
NCI/ADR-RES ovarian
  growth: 55.7%
T-47D breast
  growth: 75.6%
MDA-MB-435 melanoma
  growth: 49.3%
SW-620 colon
  growth: 38.5%
MCF7 breast
  growth: 37%
HCT-116 colon
  growth: 22.9%
HCC-2998 colon
  growth: 33.3%
KM12 colon
  growth: 41.1%
